Assay outcomes from PubChem BioAssay.
HEK293 tox: qHTS of GLP-1 Receptor Inverse Agonists: Cytotox Screen; Potency, µM (doses to about 38.3 µM), inactives show top-dose activity change, negative = inhibition, actives largely listed as inhibitors; AID 624418, 2012; actives 0.13% (n = 410,000); HEK293 cAMP-luciferase reporter cells, luminescence, 24 h;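 further: loss of luciferase light is scored as toxicity; potency means the concentration at half of the fitted maximal effect; on the % scale 0 is the no-effect control and ±100 the full control effect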
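1536-well qHTS counterscreen of the MLSMR; 200 cells/uL, 12 h pre-incubation, 23 nL cpd, 24 h at 37 deg C 5% CO2, luciferase detection reagent, 12 min RT, luminescence. Inhibition = undesired.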
GLP1R inv ag: qHTS of GLP-1 Receptor Inverse Agonists (Inhibition Mode). Potency, µM (top dose mostly 38.3 µM), for inactives: top-dose activity change, negative = inhibition, actives largely listed as inhibitors. Glucagon-like peptide 1 receptor (Homo sapiens), P43220. HEK293 GLP-1R CRE-luciferase, luminescence, 24 h; GLP-1R form is constitutively active. actives 1.6% (n = 410,000). AID 624417, 2012; further: potency means the concentration at half of the fitted maximal effect; on the % scale 0 is the no-effect control and ±100 the full control effect; nearly all actives have a fitted effect of over 55% in size
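Constitutively active GLP-1R drives a cAMP-responsive luciferase in stably transfected HEK293 cells; test compounds are added after overnight (12 h) attachment and left 24 hr, and signal loss in luminescence marks inhibition.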
PTHR1 agonist: qHTS for PTHR1 Agonists: Primary Screen. Parathyroid hormone/parathyroid hormone-related peptide receptor (Homo sapiens), Q03431. HEK293 GP2 PTHR1 cells, GloSensor cAMP luminescence, 1 h. AID 743266, 2014. Potency, µM (series often up to 115 µM), for the others: top-dose activation, usual class: activators. actives 0.075% (n = 410,000); further: potency means the concentration at half of the fitted maximal effect; nearly all actives have a fitted effect of over 55% in size
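HEK-293-derived GP2 cells expressing PTHR1 and a GloSensor cAMP reporter, 3,000/well, plated overnight, given luciferin plus IBMX (each 0.5 mM as added) for 1 h at 37 °C, then compound for 1 h at 37 °C. Luminescence was read after 15 min at room temperature.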
TSHR antagonist: Antagonists of the Thyroid Stimulating Hormone Receptor: HTS campaign; Thyrotropin receptor (Homo sapiens), P16473; AID 504810, 2011; activity change, negative = inhibition, % at 11.5 µM; actives 0.2% (n = 330,000); TSHR-expressing cells, TSH-stimulated cAMP HTRF, 2 h; active compounds read low;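 active means activity change below a set negative limit, meaning inhibition stronger than a set level, cut at about -70% in these data; inconclusive means activity change between two set negative limits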; further: on the % scale 0 is the no-effect control and ±100 the full control effect
Target sequence (P16473 whole entry, looked up): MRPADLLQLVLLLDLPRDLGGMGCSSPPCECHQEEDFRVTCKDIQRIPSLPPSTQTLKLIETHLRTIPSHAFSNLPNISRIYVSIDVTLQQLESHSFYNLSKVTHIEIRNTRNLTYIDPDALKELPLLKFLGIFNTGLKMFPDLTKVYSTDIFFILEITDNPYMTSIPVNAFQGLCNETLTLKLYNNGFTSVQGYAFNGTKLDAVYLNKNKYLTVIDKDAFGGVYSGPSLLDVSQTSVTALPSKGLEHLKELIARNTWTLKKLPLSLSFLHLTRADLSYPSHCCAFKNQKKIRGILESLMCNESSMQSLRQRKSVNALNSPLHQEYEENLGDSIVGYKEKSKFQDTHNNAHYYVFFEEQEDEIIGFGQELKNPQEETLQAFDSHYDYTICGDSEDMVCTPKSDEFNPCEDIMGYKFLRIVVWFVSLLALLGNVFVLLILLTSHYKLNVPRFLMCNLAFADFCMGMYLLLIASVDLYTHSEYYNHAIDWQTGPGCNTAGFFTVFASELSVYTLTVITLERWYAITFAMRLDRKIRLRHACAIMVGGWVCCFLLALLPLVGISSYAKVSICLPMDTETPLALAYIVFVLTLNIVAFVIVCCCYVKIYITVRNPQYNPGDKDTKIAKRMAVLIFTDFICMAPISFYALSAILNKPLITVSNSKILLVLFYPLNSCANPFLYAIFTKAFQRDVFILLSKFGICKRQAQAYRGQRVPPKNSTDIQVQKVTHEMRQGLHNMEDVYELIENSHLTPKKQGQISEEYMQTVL
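Cell-based HTRF cAMP assay; TSHR cells + compound, TSH EC80 (4nM final), 2 h, 37 deg C. Lysis with anti-cAMP cryptate and cAMP-d2, 30 min RT, read 665/620 nm.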
GLP1R ag: qHTS of GLP-1 Receptor Agonists; HEK293 GLP-1R CRE-luciferase, luminescence, 4-6 h; cells express a hypersensitive GLP-1R form; actives 0.007% (n = 380,000); Potency, µM (titrated, usually from 45.6 µM), inactives show at the highest dose activation, actives largely listed as activators; further: potency means the concentration at half of the fitted maximal effect; % of control where 0% means no effect
Starred values were filed as active, the others as inactive; i = inactive; ? = inconclusive; / = not tested or not shown; [ ] = another dose, or the depositor's remark. Hits are enriched below; roughly 1.8% of the tested compounds scored in any of these assays. Unless noted, the call rests on the fitted dose curve; in most records, active means well fitted curve in the direction sought with a large enough effect; inconclusive means small, poorly fitted or top-dose-only effect, or another doubt; inactive means no such curve, though single readings can be large; an effect the other way counts as inactive or inconclusive.

SMILES	HEK293 tox	GLP1R inv ag	PTHR1 agonist	TSHR antagonist	GLP1R ag
CC/C=C(\C(=O)N[C@H]1C(=O)N2C(C(=O)OCOC(=O)C(C)(C)C)=C(COC(N)=O)CS[C@H]12)c1csc(N)n1	/	/	/	/	0%
CC(=O)c1ccc(NC(=O)C2CCC(CNS(=O)(=O)c3cccc4nsnc34)CC2)cc1 (centres undefined)	3%	17%	-12%	/	/
Cc1cccc(OCCCCn2c(C3CC(=O)N(c4ccccc4Cl)C3)nc3ccccc32)c1 (centres undefined)	16%	4%	i	/	/
COc1ccc(OCc2cc(C(=O)NCCc3ccccc3)no2)c(Cl)c1	-24%	4.5µM*	-6%	-14	10%
CCOC(=O)c1cc(-c2cccs2)nc2c1c(C)nn2-c1ccccn1	3.5µM*	?	-5%	7	16%
Clc1cccc(-c2nc(NCCCN3CCOCC3)c3ccccc3n2)c1	-8%	10µM*	i	-30	3%
Cc1sc(NC(=O)/C=C/c2ccc3c(c2)OCO3)nc1-c1ccccc1	-24%	?	-53%	?	-27%
Cc1cc(C)nc(N/N=C/C=C/c2ccccc2)n1	11µM*	?	i	-7	-6%
CCCCN1CC(COCc2ccccc2)Oc2cccc(Oc3ccc(F)cc3)c2S1(=O)=O (centres undefined)	-7%	3.5µM*	-11%	/	7%
Cc1ccc2c(c1)c1c(c(=O)n(Cc3ccccc3)c(=O)n1CC(=O)Nc1ccccc1C)n2C	-2%	2%	12%	/	0%
CCN1/C(=C/c2ccc3ccccc3[n+]2CC)C=Cc2ccccc21	4.5µM*	?	-24%[57.5 µM]	?	-35%
COc1cccc(NC(=O)CSc2nc3c(sc4ccccc43)c(=O)n2CCN(C)C)c1	-1%	-7%	i	-1	7%
N#C/C(N=Nc1ccccc1O)=N\Nc1ccccc1O	10µM*	?	-41%	?	-17%
COCCn1nnnc1C(c1cc2ccc(OC)cc2[nH]c1=O)N1CCN(C2CCCCC2)CC1 (centres undefined)	-21%	0%	-4%[57.5 µM]	20	-10%
CCC(C(=O)O)C1OC(C(C)C(O)C(C)C(=O)C(CC)C2OC3(C=CC(O)C4(CCC(C)(C5CCC(O)(CC)C(C)O5)O4)O3)C(C)CC2C)C(C)CC1C (centres undefined)	/	/	/	/	-6%
CCOC(=O)C1(CCCc2ccccc2)CCN(C(=O)Cc2nonc2C)CC1	-9%	11µM*	-14%	-3	-7%
CCc1cc2c(cc3c(=O)n(CC(=O)N4CCC(C)CC4)nc(CC)n32)s1	4%	-16%	2%	/	/
CCOC(=O)c1c(NC(=O)C2COc3ccccc3O2)sc2c1CC(C)(C)NC2(C)C (centres undefined)	-28%	3.2µM*	i	6	5%
COc1cccc(NC(=O)CSc2nc3c(sc4ccccc43)c(=O)n2CCCN2CCCC2)c1	?	10µM*	?	-3	15%
CCOc1ccc(N2C(=O)C(CC(=O)Nc3ccc(F)cc3)N(Cc3ccccn3)C2=S)cc1 (centres undefined)	-5%	10µM*	i	-5	13%
CN(C)CCCNC(=O)c1ccc(-c2nc(-c3ccc(Cl)cc3)cs2)cc1	?	6.3µM*	i	7	-5%
COc1ccc(CCNC(=O)c2c(C)oc3ncn(CC(C)C)c(=O)c23)cc1OC	5%	44%	-18%	/	/
Cc1cccc(C(=O)Nc2cccc(C(=O)OCc3cc(=O)n4ccsc4n3)c2)c1	-6%	-5%	i	/	/
CCc1cccc(NC(=O)CN(C)S(=O)(=O)c2ccc3c(c2)n(C)c(=O)c(=O)n3C)c1	-4%	19%	-16%	/	/
O=C(CCCN1C(=O)c2cccc3cccc(c23)C1=O)N1CCN(c2ccccc2O)CC1	?	?	-10%	-34	-19%
CCCCNC(=O)c1cccc(S(=O)(=O)N2CC3(C)CC2CC(C)(C)C3)c1 (centres undefined)	2%	10µM*	-20%	5	9%
